The text below walks through data of PubChem BioAssay AID624351 (Southern Research Specialized Biocontainment Screening …, 2012).

SMILES strings stand for the structures. The campaign covered roughly 2,400 compounds. About 1,400 (58%) were called active. The set was probably picked from earlier hits. Some of the results follow. Values without a mark were called inactive.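 The calls were made as follows: active = inhibition of 30% or more at any tested dose; inconclusive = primary hits over the limit that were never retested; inactive = the rest.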

A short description of this experiment: ADP Hunter readout inhibition without MgcRacGAP – biochemical, coupled enzyme counter-screen, artefact control for MgcRacGAP inhibitor project, dose response (AID 624351).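 Also: signal is the ADP detection kit reading of free GDP without any GAP enzyme.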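 As to inhibition: 0% = median positive control wells and 100% = median negative control wells.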 Conditions: fluorescence, no MgcRacGAP; series mostly up to 80 µM; inhibition: at the top concentration.
As for `Clc1cc(Cl)c(OCCCCn2cncn2)c(Cl)c1`, the “inhibition” value is 12.8%.

For the molecule `CCCCn1c(=S)[nH]c2c(=O)n(C)c(=O)n(C)c21`, the IC50 was 15.6 µM (active).

As for `CCCCOc1ccc(NC(=O)CN2CCN(CC)CC2)cc1`, the “inhibition” value is 29.1%.

For `O=C(COc1ccc(Nc2ccccc2)cc1)OCC(=O)N1CCCCC1`, the IC50 is 75.6 µM (active).

Consider `CCOC(=O)c1sc2nc(CSc3ccccc3)nc(N3CCCN(C)CC3)c2c1C`, for which the “inhibition” value is 13.6%.

With `COc1ccc(NC(=O)Cn2nnc(C(=O)NCc3cccs3)c2N)cc1Cl`, the “inhibition” value is 2.52%.

In the case of `Cc1ccn2c(NC3CCCC3)c(-c3ccncc3)nc2c1`, the IC50 is 49 µM (active).

As for `CN(C)/C=C/c1oc2ccc(O)cc2c1[N+](=O)[O-]`, the IC50 is 14.2 µM (active).

For `NS(=O)(=O)c1ccc(Nc2nc(-c3ccc(O)cc3O)cs2)cc1`, the IC50 was 48.8 µM (active).

For `COc1cccc(CNc2ccc(N3CCC(C)CC3)cc2)c1OC`, the IC50 is 6.68 µM (active).

On to `Cc1cc(C)nc(SCC(=O)c2ccc(O)c(O)c2)n1`, for which the IC50 is 38 µM (active).

Take `C[n+]1c(-c2ccc(C=NNC(=O)c3ccc(C(=O)NN=Cc4ccc(-c5cn6ccccc6[n+]5C)cc4)cc3)cc2)cn2ccccc21`: the “inhibition” value was -3.25%.

For `Cc1cc(NC(=O)CN2CCC(C)CC2)no1`, the “inhibition” value was 14.8%.

For the molecule `CCC(C)n1c(=S)[nH]c2c(sc3ccc([N+](=O)[O-])cc32)c1=O` (stereo not given), the IC50 was 58.8 µM (active).

Take `COc1ccc(NCCC#N)cc1`: the IC50 was 82.2 µM (active).

Consider `Cn1c(=O)c2ccccc2n2c(=S)[nH]nc12`, for which the IC50 is 13.2 µM (active).

Take `COC(=O)c1ccc(NC(=S)Nc2ccc(O)cc2)cc1`: the IC50 is 68.1 µM (active).

As for `Oc1ccc(/C=N/NC(=S)Nc2cccnc2)c(O)c1`, the IC50 was 37.9 µM (active).

For `CCOc1cc(C=NNC(=O)CCCC(=O)NN=Cc2ccc(O)c(OCC)c2)ccc1O`, the 50% inhibitory concentration (IC50) is 55.2 µM (active).

For the molecule `COc1ccc(C(=O)/C=C/c2ccc(O)cc2)cc1`, the IC50 was 42.2 µM (active).

As for `O=c1oc2ccccc2cc1-c1csc(Nc2ccc(O)cc2)n1`, the IC50 was 58 µM (active).

With `COc1ccc(C(=O)Nc2ccc(N3CCCCCC3)cc2)cc1S(=O)(=O)N1CCOCC1`, the “inhibition” value was 24.4%.

With `COc1cc(/C=C/C(=O)OCC(=O)c2ccc[nH]2)ccc1O`, the IC50 was 25.9 µM (active).

As to `Oc1ccc(/C=N/Nc2nccnc2Cl)c(O)c1`, the IC50 is 12.8 µM (active).

Turning to `O=C(CNCc1ccco1)Nc1ccc(N2CCCCCC2)cc1`, the “inhibition” value was 29.8%.

On to `COc1cc(OC)c(C(=O)Nc2ccc(N(C)C)cc2)cc1OC`, for which the IC50 was 27.2 µM (active).

Regarding `COc1cc(/C=N/Nc2ccc(C(F)(F)F)cn2)ccc1O`, the IC50 is 52.5 µM (active).

As for `CN(C)c1ccc(NC(=O)COC(=O)CNC(=O)c2cccs2)cc1`, the IC50 was 55.7 µM (active).

In the case of `COc1cc(CNc2ccc(N3CCN(C(C)=O)CC3)cc2)ccc1OCc1ccccc1`, the IC50 was 13.4 µM (active).

`CCOC(=O)C1=C(C)NC(=O)CC1c1cc2c(cc1[N+](=O)[O-])OCO2` (stereo not given): the IC50 was 64.2 µM (active).

In the case of `Cc1sc2ncnc(Nc3ccc(O)cc3)c2c1C`, the IC50 was 38.2 µM (active).

Consider `COc1cc(/C=N\NC(=O)C2CC3C=CC2C3)ccc1O` (stereo not given), for which the IC50 was 23.9 µM (active).

Consider `COCCNC(=O)COc1ccc(Nc2ccccc2)cc1`, for which the IC50 was 62.8 µM (active).

For the molecule `O=C(CC(c1ccccc1)c1ccccc1)Nc1ccc(O)cc1`, the IC50 was 56.5 µM (active).

As for `COc1cc(CN2CCC(C(=O)N3CCN(c4ccccc4F)CC3)CC2)ccc1O`, the “inhibition” value is 20.6%.

For the molecule `COc1ccc(N2CCN(C(=O)c3ccc(CS(=O)c4cccc(Cl)c4)o3)CC2)cc1` (stereo not given), the “inhibition” value is 29%.

As for `COCCNCCOCCOc1ccc(Cl)c(C)c1`, the “inhibition” value is 15%.

`CCOC(=O)Nc1ccc2c(c1)Nc1ccccc1S2`: the IC50 was 40.6 µM (active).

Consider `Cc1ccc(N2C(S)=C(C#N)C(=O)NC2c2ccco2)cc1` (stereo not given), for which the “inhibition” value is 7.63%.

With `COc1ccccc1OCCCCCCN1CCOCC1`, the “inhibition” value was 11.7%.

Turning to `O=C(C1CCCN(Cc2cccnc2)C1)N1CCCCC1` (stereo not given), the “inhibition” value was 25.6%.

As to `O=C(O)c1cccc2cccc(-c3c4ccc(=O)c(O)c-4oc4c(O)c(O)ccc34)c12`, the “inhibition” value is -17.4%.

As to `CSC1=NN(c2ccccc2)CN(c2ccccc2)N1C`, the IC50 was 72.1 µM (active).

As to `CCc1nc(Nc2ccc(N3CCN(C(C)=O)CC3)cc2)c2oc3ccccc3c2n1`, the IC50 was 40.2 µM (active).

Consider `COc1ccc2oc(=O)c(C(=O)Oc3ccc(NC(C)=O)cc3)cc2c1`, for which the “inhibition” value was 24.9%.

With `CCOC(=O)Nc1ccc(OC(=O)Oc2ccc(NC(=O)OCC)cc2)cc1`, the IC50 is 41.3 µM (active).

As to `S=c1[nH]nc2ccccn12`, the IC50 is 24 µM (active).

In the case of `CC(C(=O)N(C)Cc1ccccc1)N1CCN(C/C=C/c2ccccc2)CC1` (stereo not given), the “inhibition” value was 18%.

`COc1cc(CNc2ccc3[nH]c(=O)[nH]c3c2)ccc1OCc1c(F)cccc1Cl`: the “inhibition” value was 6.31%.

Turning to `COc1cc2cc(NC(C)=O)cc(NCc3ccccc3)c2cc1OC`, the half-inhibitory concentration (IC50) was 61 µM (active).

As to `CCOc1cc(CN2CCN(C(=O)CC(C)C)CC2)ccc1OC`, the “inhibition” value was 19%.

For `N#CC1=C(S)N(c2ccc(F)cc2)C(c2cccs2)NC1=O` (stereo not given), the “inhibition” value is 7.33%.

With `Cc1cc(C)c(S(=O)(=O)Nc2ccc(O)cc2)c(C)c1`, the IC50 is 68.4 µM (active).

On to `CSc1ccc(CN2CCC(C(=O)NCc3ccc(C)cc3)CC2)cc1`, for which the “inhibition” value was 21.7%.

As for `CCOc1ccc(N)cc1OC`, the IC50 is 43.1 µM (active).

Take `O=C(c1ccco1)N1CCN(Cc2cccc([N+](=O)[O-])c2)CC1`: the “inhibition” value is 18%.

Turning to `COc1cc(/C=C/c2ccc3cccc(O)c3n2)ccc1O`, the IC50 is 81.5 µM (active).

For the molecule `O=C(O)CCCNC(=O)/C=C/c1ccco1`, the “inhibition” value is -3.21%.

Consider `Cc1cccc(-n2nc3c(c2NC(=O)c2ccco2)CSC3)c1C`, for which the “inhibition” value was 0.97%.

With `CCn1c(=O)n(CC)c2cc(N3CCCC3)c(NC(=O)c3cccc(Cl)c3)cc21`, the “inhibition” value was -3.54%.

As to `Oc1ccc2ccccc2c1Br`, the IC50 was 15.8 µM (active).

`CN(C)c1ccc(N=Cc2nc(-c3ccccc3)oc2OC(=O)c2cccc(Br)c2)cc1`: the “inhibition” value is 8.13%.

With `COc1cc(/C=N/Nc2nc(C)cc(C)n2)ccc1O`, the half-inhibitory concentration (IC50) was 60.7 µM (active).

In the case of `COc1ccccc1CNCC(=O)NCc1ccc(C)cc1`, the “inhibition” value is 16.4%.

For `Cc1cccc2c(N)c3c(nc12)N(C)CC3`, the “inhibition” value is -29.6%.

In the case of `CCN(CC(=O)Nc1cc(Cl)ccc1OC)CC(=O)NC1CCS(=O)(=O)C1` (stereo not given), the “inhibition” value was 19.5%.

Take `CCOc1ccc(C2NC(=O)C(C#N)=C(S)N2c2cccc(C)c2)cc1OC` (stereo not given): the “inhibition” value is 3.96%.

With `CCOC(=O)C1CCCN(C2=NC(=O)/C(=C/c3ccc(O)c(OCC)c3)S2)C1` (stereo not given), the IC50 was 29.8 µM (active).

As to `COc1ccc2c(c1OC)C(=O)OC2CC(=O)c1ccc(O)c(O)c1` (stereo not given), the IC50 is 58.7 µM (active).

As for `CCOc1ccccc1Oc1cn[nH]c1-c1ccc(O)cc1O`, the 50% inhibitory concentration (IC50) is 33.8 µM (active).

Usually inhibition stands for the relative decrease from the control value, in per cent. The IC50 is the concentration needed to halve the response being measured.
